The text below walks through data of PubChem BioAssay (EPA / NIEHS).

The subject of test [1] is turtle Thyroid Hormone Receptor, alpha (TRa), gene 101949057. Kind of test: ATG_trTRa_XSP1: Attagene TRANS-FACTORIAL Multi-Species (XSP1) HepG2 Assay for turtle Thyroid Hormone Receptor, alpha (TRa) (AID 2283806). The procedure, abridged: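 After 24 h chemical exposure, reporter transcripts were measured by RT-PCR with fluorescent primer extension, HpaI digestion and capillary electrophoresis. Cells were transiently transfected HepG2 expressing exogenous NR-Gal4 chimeras; medium contained 3 nM 6-alpha-fluorotestosterone; fitted upward relative to DMSO.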

Test [2] addresses zebrafish Thyroid Hormone Receptor beta (TRb), thrb (gene 30607) (UniProt Q9PVE4). Put plainly: ATG_zfTRb_XSP1: Attagene TRANS-FACTORIAL Multi-Species (XSP1) HepG2 Assay for zebrafish Thyroid Hormone Receptor beta (TRb) (AID 2283809). The procedure, abridged: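 HepG2 cells transiently transfected with multiplexed GAL4-UAS reporter units expressing chimeric zebrafish TRb–Gal4. Dosed 24 h with 3 nM 6-alpha-fluorotestosterone present; reporter mRNA measured by RT-PCR, HpaI digestion and capillary electrophoresis; gain of signal versus DMSO.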

Test [3] in a line: ATG_M_06_XSP2: Attagene TRANS-FACTORIAL Multi-Species (XSP2) HepG2 Assay for M06 Transcription Factor (Internal Marker) (AID 2283811).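 Also: hits are increases in signal above the DMSO baseline.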 Put shortly:
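Readout: fluorescent reporter-mRNA peaks by capillary electrophoresis after RT-PCR and HpaI digest, scored upward relative to DMSO. Transfected HepG2, 24 h chemical exposure, with 3 nM 6-alpha-fluorotestosterone and 1.5 nM norgestrel added.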

In test [4] the test system is turtle Estrogen Receptor (ERa), gene 101933533. Kind of test: ATG_trERa_XSP2: Attagene TRANS-FACTORIAL Multi-Species (XSP2) HepG2 Assay for turtle Estrogen Receptor (ERa) (AID 2283812).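 Also: actives raise reporter signal above DMSO so AC50 reflects agonist activity.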 The procedure, abridged: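 Readout is reporter mRNA quantified by RT-PCR with capillary electrophoresis after 24 h compound exposure, increase relative to DMSO. Uses transiently transfected human HepG2 liver cells carrying a chimeric turtle ERa-Gal4 receptor driving GAL4-UAS reporters.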

Test [5] addresses GAL4 Transcription Factor (Internal Marker), GAL4 (gene 855828) (UniProt P04386). Put plainly: ATG_GAL4_XSP2: Attagene TRANS-FACTORIAL Multi-Species (XSP2) HepG2 Assay for GAL4 Transcription Factor (Internal Marker) (AID 2283814).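 Also: GAL4 reporter mRNA background control in MRTU transfected cells not a receptor target.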 Put shortly: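 Background-control readout: gain-of-signal fitted against DMSO. After 24 h exposure of transfected HepG2 (MRTU, GAL4-UAS reporters; 3 nM 6-alpha-fluorotestosterone, 1.5 nM norgestrel present), transcripts quantified by RT-PCR and capillary electrophoresis fluorescence.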

The target in test [6] is chicken Estrogen Receptor (ERa), ESR1 (gene 396099) (UniProt P06212). Kind of test: ATG_chERa_XSP2: Attagene TRANS-FACTORIAL Multi-Species (XSP2) HepG2 Assay for chicken Estrogen Receptor (ERa) (AID 2283817).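 Also: actives raise reporter signal above DMSO so AC50 reflects ER activation.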 The procedure, abridged: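 Readout: fluorescent reporter-transcript fragments resolved by capillary electrophoresis after RT-PCR and HpaI cut. Chicken ERa-Gal4 fusion in transiently transfected HepG2, dosed for 24 h; activity taken as increase over DMSO baseline.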
chicken Estrogen Receptor (ERa), ESR1 (gene 396099), sequence (P06212 whole entry, looked up, the tested form may be a part): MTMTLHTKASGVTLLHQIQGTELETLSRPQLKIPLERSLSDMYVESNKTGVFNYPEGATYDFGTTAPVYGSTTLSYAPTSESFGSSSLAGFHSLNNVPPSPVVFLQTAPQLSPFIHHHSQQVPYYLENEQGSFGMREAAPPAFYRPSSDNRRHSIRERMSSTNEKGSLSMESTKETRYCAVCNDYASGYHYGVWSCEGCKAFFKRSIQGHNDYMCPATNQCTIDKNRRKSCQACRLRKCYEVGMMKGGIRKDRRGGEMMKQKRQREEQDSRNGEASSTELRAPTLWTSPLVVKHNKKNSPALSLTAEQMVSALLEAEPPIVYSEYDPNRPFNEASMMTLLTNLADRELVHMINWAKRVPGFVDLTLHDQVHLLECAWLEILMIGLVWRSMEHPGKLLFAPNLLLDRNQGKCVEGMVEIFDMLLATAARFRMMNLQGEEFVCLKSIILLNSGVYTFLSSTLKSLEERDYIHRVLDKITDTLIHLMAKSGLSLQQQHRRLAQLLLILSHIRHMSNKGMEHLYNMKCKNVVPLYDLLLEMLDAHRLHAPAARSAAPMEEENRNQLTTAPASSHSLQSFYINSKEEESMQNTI

Test [7] concerns zebrafish Estrogen Receptor (ER2a), gene 317734. Kind of test: ATG_zfER2a_XSP2: Attagene TRANS-FACTORIAL Multi-Species (XSP2) HepG2 Assay for zebrafish Estrogen Receptor (ER2a) (AID 2283818).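 Also: hits raise reporter mRNA so AC50 reflects activation of zebrafish ER2a.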 The procedure, abridged: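 Multiplexed trans-reporter readout: RT-PCR then capillary electrophoresis of reporter transcripts after 24 h compound treatment. Human HepG2 carries transfected zebrafish ER2a-Gal4 chimera; 3 nM 6-alpha-fluorotestosterone plus 1.5 nM norgestrel present. Induction scored against DMSO.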

Test [8] deals with frog Estrogen Receptor (ER), gene 398734. Kind of test: ATG_frER1_XSP2: Attagene TRANS-FACTORIAL Multi-Species (XSP2) HepG2 Assay for frog Estrogen Receptor (ER) (AID 2283821).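 Also: hits raise reporter mRNA above DMSO baseline so potency means agonist or activator.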 The procedure, abridged:
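Reporter mRNA induction, detected as fluorescence after RT-PCR and capillary electrophoresis, is the endpoint; activity is fitted upward against DMSO. Cells are human liver HepG2 carrying transfected NR-Gal4 chimeras with GAL4-UAS-driven reporters, harvested 24 h post-dosing.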

In test [9] the test system is zebrafish Estrogen Receptor (ER2b), gene 317733. Put plainly: ATG_zfER2b_XSP2: Attagene TRANS-FACTORIAL Multi-Species (XSP2) HepG2 Assay for zebrafish Estrogen Receptor (ER2b) (AID 2283823).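 Also: fitted upward as reporter gain over DMSO so potency reflects activation.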 Put shortly: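 Transfect HepG2 with GAL4-UAS reporter constructs; dose chemicals, 24 h; isolate RNA, RT-PCR, FAM-label, HpaI digest; capillary electrophoresis. Gain-of-signal vs DMSO.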

Test [10] addresses Estrogen receptor (Homo sapiens) (UniProt P03372). Kind of test: ATG_hERa_XSP2: Attagene TRANS-FACTORIAL Multi-Species (XSP2) HepG2 Assay for human Estrogen Receptor (ERa) (AID 2283827). The procedure, abridged:
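Trans-activation of exogenous human ERa-Gal4 chimera read in HepG2 as reporter transcript after 24 h exposure; medium included 3 nM 6-alpha-fluorotestosterone and 1.5 nM norgestrel. Quantified by RT-PCR with capillary electrophoresis, positive-direction fitting against DMSO.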

Test [11] deals with frog Estrogen Receptor (ER2), gene 100174814. Put plainly: ATG_frER2_XSP2: Attagene TRANS-FACTORIAL Multi-Species (XSP2) HepG2 Assay for frog Estrogen Receptor (ER2) (AID 2283828). Put shortly: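 Cells were transfected with reporter constructs under GAL4-UAS control, dosed with chemicals for 24 h, then lysed for RNA; the frog ER2-driven reporter mRNA was quantified by capillary electrophoresis of labeled PCR fragments, with activity fitted upward from DMSO.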

Test [12] addresses mouse Peroxisome Proliferator-activated Receptor gamma (PPARg), Pparg (gene 19016) (UniProt P37238). Kind of test: ATG_mPPARg_XSP2: Attagene TRANS-FACTORIAL Multi-Species (XSP2) HepG2 Assay for mouse Peroxisome Proliferator-activated Receptor gamma (PPARg) (AID 2283830).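 Also: hits are gains in reporter mRNA above DMSO so AC50 marks activation.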 Put shortly: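 Multiplexed TRANS reporter readout: after 24 h chemical exposure of transfected HepG2 cells (with 3 nM 6-alpha-fluorotestosterone, 1.5 nM norgestrel present), RNA reverse-transcribed, amplified, 6-FAM-labelled and resolved by capillary electrophoresis; mouse PPARg-Gal4 induction scored against DMSO.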

For test [13], the target named is zebrafish Estrogen Receptor (ER1), esr1 (gene 259252) (UniProt P57717). Put plainly: ATG_zfER1_XSP2: Attagene TRANS-FACTORIAL Multi-Species (XSP2) HepG2 Assay for zebrafish Estrogen Receptor (ER1) (AID 2283816). Put shortly: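 After 24 h compound exposure, RNA from transfected HepG2 cells was reverse-transcribed and reporter transcripts resolved by capillary electrophoresis. The TRANS format reads exogenous zebrafish ER1-Gal4 chimera activity on GAL4-UAS elements; gain of signal against DMSO.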
zebrafish Estrogen Receptor (ER1), esr1 (gene 259252), sequence (P57717 whole entry, looked up, the tested form may be a part): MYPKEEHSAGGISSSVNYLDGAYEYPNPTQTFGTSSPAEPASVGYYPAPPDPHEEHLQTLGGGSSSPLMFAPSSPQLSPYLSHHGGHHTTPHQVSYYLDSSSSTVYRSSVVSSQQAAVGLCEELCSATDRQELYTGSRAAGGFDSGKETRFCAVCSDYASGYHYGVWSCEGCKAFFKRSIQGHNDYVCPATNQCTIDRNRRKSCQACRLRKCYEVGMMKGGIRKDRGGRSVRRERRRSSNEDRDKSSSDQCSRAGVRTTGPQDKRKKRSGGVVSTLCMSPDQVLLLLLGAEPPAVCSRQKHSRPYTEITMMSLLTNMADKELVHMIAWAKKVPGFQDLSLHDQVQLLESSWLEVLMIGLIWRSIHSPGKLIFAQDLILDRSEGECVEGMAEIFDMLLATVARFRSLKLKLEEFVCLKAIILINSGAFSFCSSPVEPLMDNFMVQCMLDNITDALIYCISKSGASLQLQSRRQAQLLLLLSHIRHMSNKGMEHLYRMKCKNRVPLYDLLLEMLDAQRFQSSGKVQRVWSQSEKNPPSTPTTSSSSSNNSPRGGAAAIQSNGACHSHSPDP

Test [14] is described as follows: ATG_M_19_XSP2: Attagene TRANS-FACTORIAL Multi-Species (XSP2) HepG2 Assay for M32 Transcription Factor (Internal Marker) (AID 2283822). The procedure, abridged: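 Internal background marker in a multi-species nuclear receptor TRANS panel: transfected HepG2 cells exposed 24 h, with 3 nM 6-alpha-fluorotestosterone and 1.5 nM norgestrel present. Readout is RT-PCR of reporter transcripts resolved by capillary electrophoresis, gain-of-signal versus DMSO.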

In test [15] the target is Peroxisome proliferator-activated receptor gamma (Homo sapiens) (UniProt P37231). Kind of test: ATG_hPPARg_XSP2: Attagene TRANS-FACTORIAL Multi-Species (XSP2) HepG2 Assay for human Peroxisome Proliferator-activated Receptor gamma (PPARg) (AID 2283829).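 Also: actives raise reporter mRNA above DMSO so AC50 reflects PPARg activation.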 Put shortly: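 Transient MRTU transfection, HepG2; TRANS format (exogenous NR-Gal4 chimeras). 24 h chemical exposure with 3 nM 6-alpha-fluorotestosterone and 1.5 nM norgestrel present. Readout: reporter mRNA via RT-PCR/CE fluorescence, up-direction vs DMSO.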
Peroxisome proliferator-activated receptor gamma (Homo sapiens), sequence (P37231 whole entry, looked up, the tested form may be a part): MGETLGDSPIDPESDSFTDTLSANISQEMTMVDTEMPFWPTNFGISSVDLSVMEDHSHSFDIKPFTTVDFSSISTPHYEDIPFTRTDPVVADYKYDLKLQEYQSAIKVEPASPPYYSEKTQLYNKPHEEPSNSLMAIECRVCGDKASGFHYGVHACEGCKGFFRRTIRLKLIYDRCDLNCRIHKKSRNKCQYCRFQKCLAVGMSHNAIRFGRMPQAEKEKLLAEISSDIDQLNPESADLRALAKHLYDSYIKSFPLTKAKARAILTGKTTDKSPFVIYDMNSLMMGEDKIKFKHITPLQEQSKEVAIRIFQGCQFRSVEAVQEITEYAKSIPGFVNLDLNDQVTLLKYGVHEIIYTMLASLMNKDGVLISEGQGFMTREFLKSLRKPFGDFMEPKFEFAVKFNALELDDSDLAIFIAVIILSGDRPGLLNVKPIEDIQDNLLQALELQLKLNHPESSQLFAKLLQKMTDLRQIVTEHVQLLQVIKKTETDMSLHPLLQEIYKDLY

The target in test [16] is Estrogen receptor beta (Homo sapiens) (UniProt Q92731). Put plainly: ATG_hERb_XSP2: Attagene TRANS-FACTORIAL Multi-Species (XSP2) HepG2 Assay for human Estrogen Receptor (ERb) (AID 2283813).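 Also: actives raise reporter mRNA above DMSO so AC50 reflects agonist induction.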 The procedure, abridged:
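Transient TRANS reporter system in HepG2: after 24 h of chemical, RNA is reverse-transcribed, reporter cDNA amplified, FAM-labelled and sized by capillary electrophoresis. Induction of the human ERb-Gal4 reporter is measured relative to DMSO.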

One may read the AC50 as the concentration giving half of the maximal activity seen.

Where “and” joins values, the source holds several entries; their conditions need not be identical. Equal values may be shown once. Records with an inconclusive call do not appear. A structure can be active in one record and inactive in another. Calls of active or inactive are those of the source. The calls were made as follows: active = hit-call score of the fitted dose curve at least 0.9, where 1 is the maximum; inconclusive = response in the unintended direction; inactive = score below 0.9.

mouse Peroxisome Proliferator-activated Receptor gamma (PPARg), Pparg (gene 19016), sequence (P37238 whole entry, looked up, the tested form may be a part): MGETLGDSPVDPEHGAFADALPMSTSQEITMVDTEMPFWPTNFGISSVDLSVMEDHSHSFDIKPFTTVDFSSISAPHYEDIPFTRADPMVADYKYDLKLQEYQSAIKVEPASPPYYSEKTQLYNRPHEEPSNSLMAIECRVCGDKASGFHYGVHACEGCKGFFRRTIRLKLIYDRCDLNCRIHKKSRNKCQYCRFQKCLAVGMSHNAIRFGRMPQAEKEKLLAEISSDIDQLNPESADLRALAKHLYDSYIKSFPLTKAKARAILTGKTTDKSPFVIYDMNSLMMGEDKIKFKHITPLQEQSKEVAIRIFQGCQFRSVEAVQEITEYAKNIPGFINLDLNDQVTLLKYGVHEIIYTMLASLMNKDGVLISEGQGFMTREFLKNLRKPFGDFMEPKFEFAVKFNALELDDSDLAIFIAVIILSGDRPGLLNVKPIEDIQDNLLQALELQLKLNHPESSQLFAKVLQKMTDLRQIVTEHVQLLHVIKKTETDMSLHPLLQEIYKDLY
Estrogen receptor (Homo sapiens), sequence (P03372 whole entry, looked up, the tested form may be a part): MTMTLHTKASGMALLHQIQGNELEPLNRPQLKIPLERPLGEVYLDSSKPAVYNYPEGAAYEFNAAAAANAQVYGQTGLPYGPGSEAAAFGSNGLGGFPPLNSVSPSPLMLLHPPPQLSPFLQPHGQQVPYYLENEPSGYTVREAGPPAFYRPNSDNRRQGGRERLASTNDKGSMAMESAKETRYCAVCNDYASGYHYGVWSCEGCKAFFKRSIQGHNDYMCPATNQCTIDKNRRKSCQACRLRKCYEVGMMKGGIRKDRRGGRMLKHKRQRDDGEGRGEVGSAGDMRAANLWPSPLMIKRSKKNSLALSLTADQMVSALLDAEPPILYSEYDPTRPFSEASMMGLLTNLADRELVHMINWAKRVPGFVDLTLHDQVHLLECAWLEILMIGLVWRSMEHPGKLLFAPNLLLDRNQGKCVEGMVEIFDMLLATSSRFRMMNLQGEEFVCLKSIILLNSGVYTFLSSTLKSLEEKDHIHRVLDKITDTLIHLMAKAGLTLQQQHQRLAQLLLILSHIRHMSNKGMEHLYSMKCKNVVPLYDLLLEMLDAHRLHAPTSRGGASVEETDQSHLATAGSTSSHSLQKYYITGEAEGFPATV
GAL4 Transcription Factor (Internal Marker), GAL4 (gene 855828), sequence (P04386 whole entry, looked up, the tested form may be a part): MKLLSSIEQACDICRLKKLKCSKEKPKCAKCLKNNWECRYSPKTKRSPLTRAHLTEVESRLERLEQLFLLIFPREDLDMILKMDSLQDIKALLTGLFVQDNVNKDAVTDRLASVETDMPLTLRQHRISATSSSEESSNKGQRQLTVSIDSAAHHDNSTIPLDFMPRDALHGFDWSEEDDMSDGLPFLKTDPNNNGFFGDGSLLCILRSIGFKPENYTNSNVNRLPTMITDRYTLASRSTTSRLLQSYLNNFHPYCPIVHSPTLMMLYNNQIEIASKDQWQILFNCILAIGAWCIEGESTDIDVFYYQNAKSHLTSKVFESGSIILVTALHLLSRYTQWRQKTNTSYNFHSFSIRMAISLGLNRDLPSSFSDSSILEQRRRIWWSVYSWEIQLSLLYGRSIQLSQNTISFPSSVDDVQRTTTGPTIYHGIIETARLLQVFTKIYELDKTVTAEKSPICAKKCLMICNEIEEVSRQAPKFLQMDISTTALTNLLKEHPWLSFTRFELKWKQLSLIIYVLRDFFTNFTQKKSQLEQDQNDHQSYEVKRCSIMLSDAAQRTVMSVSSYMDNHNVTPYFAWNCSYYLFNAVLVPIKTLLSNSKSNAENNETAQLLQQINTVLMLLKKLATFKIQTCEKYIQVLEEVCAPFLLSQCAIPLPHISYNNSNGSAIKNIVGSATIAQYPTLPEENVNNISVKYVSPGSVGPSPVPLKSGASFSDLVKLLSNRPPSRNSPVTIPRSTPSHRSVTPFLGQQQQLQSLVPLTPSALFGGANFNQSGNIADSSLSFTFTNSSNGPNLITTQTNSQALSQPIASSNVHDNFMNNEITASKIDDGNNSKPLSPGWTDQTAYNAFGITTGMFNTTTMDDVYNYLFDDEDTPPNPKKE
Estrogen receptor beta (Homo sapiens), sequence (Q92731 whole entry, looked up, the tested form may be a part): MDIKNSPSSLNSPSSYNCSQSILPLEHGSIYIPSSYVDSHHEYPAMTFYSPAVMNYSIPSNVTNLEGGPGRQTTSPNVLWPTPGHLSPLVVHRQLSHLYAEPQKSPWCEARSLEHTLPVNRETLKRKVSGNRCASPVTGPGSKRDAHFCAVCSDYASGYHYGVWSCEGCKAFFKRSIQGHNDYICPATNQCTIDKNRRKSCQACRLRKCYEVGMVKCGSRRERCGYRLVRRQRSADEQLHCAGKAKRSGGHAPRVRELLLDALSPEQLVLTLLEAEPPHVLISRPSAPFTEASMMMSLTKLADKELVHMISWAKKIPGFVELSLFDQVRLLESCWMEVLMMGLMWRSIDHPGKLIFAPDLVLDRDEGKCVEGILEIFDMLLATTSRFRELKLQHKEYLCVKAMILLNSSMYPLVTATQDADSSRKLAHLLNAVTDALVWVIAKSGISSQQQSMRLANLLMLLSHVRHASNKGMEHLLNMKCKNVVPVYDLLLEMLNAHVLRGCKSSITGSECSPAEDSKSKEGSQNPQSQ
zebrafish Thyroid Hormone Receptor beta (TRb), thrb (gene 30607), sequence (Q9PVE4 whole entry, looked up, the tested form may be a part): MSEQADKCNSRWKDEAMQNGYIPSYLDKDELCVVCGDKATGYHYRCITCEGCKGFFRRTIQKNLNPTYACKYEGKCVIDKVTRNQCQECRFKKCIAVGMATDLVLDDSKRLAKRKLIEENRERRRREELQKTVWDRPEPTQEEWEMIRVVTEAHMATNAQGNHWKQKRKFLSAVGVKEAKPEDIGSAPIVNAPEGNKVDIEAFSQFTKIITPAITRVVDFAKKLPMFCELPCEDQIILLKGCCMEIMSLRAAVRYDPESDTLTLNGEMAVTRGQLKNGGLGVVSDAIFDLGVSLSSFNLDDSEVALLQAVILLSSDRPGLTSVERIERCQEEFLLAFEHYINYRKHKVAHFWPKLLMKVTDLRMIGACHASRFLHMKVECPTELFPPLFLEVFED

In the case of `CC(C)(C)NC(=O)[C@H]1CC[C@H]2[C@@H]3CC[C@H]4NC(=O)C=C[C@]4(C)[C@H]3CC[C@]12C`, the outcome in test [1], in test [2], in test [3], in test [4], in test [5] and in test [6] was inactive. Besides, the result in test [8] and in [12] was inactive. The AC50 in test [7] was 142 µM (active); in test [9], 67.5 µM (active); in [10] it was 33.5 µM (active); in test [11] it was 100 µM (active).
Turning to `C=C1C[C@H]2[C@@H]3C=C(C)C4=CC(=O)CC[C@]4(C)[C@H]3CC[C@]2(C)[C@@]1(OC(C)=O)C(C)=O`, the compound was classed as inactive in [5], in test [13], in test [7], in [8], in test [14] and in test [9]. In addition, the compound was called inactive in test [15] and in test [12].
As to `COc1ccc(C(=O)c2ccccc2)c(O)c1`, the compound was called inactive in test [3], in test [16], in test [5] and in [6]. Also, the AC50 was 4.74 µM (active) and 26.3 µM (active) in [4]; 26.8 µM (active) in test [16]; 11 µM (active) and 16.7 µM (active) in test [13]; 6.73 µM (active) in [6]; 9.9 µM (active) in test [7]; 5.07 µM (active) and 26 µM (active) in test [8]. Moreover, the concentration at half-maximal activity (AC50) in [9] was 43.3 µM (active) and 14.3 µM (active); in [10], 6.54 µM (active) and 26.4 µM (active); in [11] it was 7.66 µM (active) and 2.39 µM (active); in test [15], 74.1 µM (active) and 41.1 µM (active); in test [12], 78.9 µM (active) and 63.2 µM (active).
